Assay outcomes deposited in PubChem by Broad Institute.
BJeLR viability = compounds reducing viability of BJeLR cells; actives 0.64% (n = 30,000); viability loss activity score, % (test concentration not listed); BJeLR fibroblasts viability, CellTiterGlo ATP luminescence, 48 h; HRASV12, hTERT and SV40 LT/ST transformed; in the data active = viability loss activity score above about 50%; inconclusive = no clear call, values can overlap the other calls; inactive = below about 35%;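 also: higher score means fewer live cells and less ATP luminescence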
Shh pathway inh = Sonic Hedgehog pathway inhibition. AID 2313. actives 2.1% (n = 22,000). Shh-LIGHT2 Gli-luciferase reporter, 30 h. inhibition, % (concentration not given with the values);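 active = mean inhibition across valid replicates above about 65%, limit read from the data; inconclusive = mean under the limit, yet half or more replicates past it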;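 also: pathway switched on by Shh-conditioned medium diluted 1 in 25 in low serum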
YB-1 expression = YB-1 expression inhibition | delta delta Cp (YB-1 minus CDIP) (no concentration beside the values) | U2OS, qRT-PCR YB-1 vs CDIP delta delta Cp, 16 h; active compounds read high; zero = DMSO, each unit about twofold | actives 0.37% (n = 30,000);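 active = delta delta Cp rounded down to an integer at or above 3, about 3 SD of DMSO wells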;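 also: higher means less YB-1 transcript or more CDIP transcript relative to DMSO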
MITF inh = inhibitors of MITF | TRPM1 promoter luciferase, luminescence, 24 h | inhibition, % (no concentration beside the values) | actives 0.28% (n = 37,000) | AID 2240; in the data active = inhibition above about 85%; inconclusive = no clear call, values can overlap the other calls; inactive = below about 68%;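 also: human melanocyte line stably carrying TRPM1 promoter luciferase reporter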
The depositor's hits bear a star; ? = inconclusive; nt = no result given. This excerpt belongs to a sample that is enriched for hits.

SMILES	BJeLR viability	Shh pathway inh	YB-1 expression	MITF inh
Cn1c(-c2ccc(Cl)cc2)cs/c1=N\C(=S)NCCc1ccccc1	3	91*	-0.48	4
C[C@H]1CN([C@@H](C)CO)C(=O)c2cccc(NC(=O)C3CCOCC3)c2O[C@H]1CN(C)S(=O)(=O)c1ccc(Cl)cc1	-1	84*	0.14	-7
CCOC(=O)COc1ccc(=O)n(-c2ccccc2)n1	1	nt	nt	nt
Cc1ccc([N+](=O)[O-])cc1NC(=O)c1ccc(NC(=O)C2(c3ccccc3)CCOCC2)cc1	nt	nt	nt	12
COc1cccc(-c2cc(=O)c3cc(OC)ccc3o2)c1	14	-142	0.19	93*
C[C@@H]1CN([C@@H](C)CO)C(=O)c2cc(NC(=O)Nc3ccc(F)cc3)ccc2O[C@@H]1CN(C)Cc1ccc(Cl)c(Cl)c1	-3	85*	0.13	74
O=C(Nc1cc2c(ccc3ccccc32)oc1=O)c1ccccc1	0	-20	3.3*	27
CNC[C@@H]1Oc2ccc(NC(=O)Nc3ccc(C(F)(F)F)cc3)cc2C(=O)N([C@H](C)CO)C[C@H]1C	4	nt	0.51	-2
COc1ccc(C[C@H](N)C(=O)N[C@H]2[C@@H](O)[C@H](n3cnc4c(N(C)C)ncnc43)O[C@@H]2CO)cc1	4	85*	-0.23	102*
Cn1cnc([N+](=O)[O-])c1Sc1ncnc2nc[nH]c12	88*	22	0.15	23
COC(=O)c1ccc([C@H]2C(C#N)=C(N)C(C#N)(C#N)C3=CCC(C(C)(C)C)C[C@@H]32)cc1 (stereo partly specified)	-3	84*	0.11	80
C[C@H](CO)N1C[C@H](C)[C@H](CN(C)S(C)(=O)=O)Oc2ccc(N(C)C)cc2C1=O	0	-1	-0.16	5
COc1cc2c(c(OC)c1OC)C[C@H]1COC(=O)[C@@H]1Cc1c-2cc(OC)c(OC)c1OC	nt	67*	1.1	nt
CC1=C(c2ccc(C)cc2)S(=O)(=O)N=C1N1CCCC1	-2	nt	nt	nt
Cc1ccc(S(=O)(=O)Nc2ccc3c(c2)CC(=O)N([C@@H](C)CO)C[C@H](C)[C@@H](CN(C)Cc2ccc(C(F)(F)F)cc2)O3)cc1	nt	69*	-0.3	23
Cc1cs/c(=N\C(=S)Nc2ccccc2)n1C	-2	nt	nt	nt
C[C@@H]1CN([C@H](C)CO)C(=O)c2cc(NC(=O)Nc3ccc(F)cc3)ccc2O[C@H]1CN(C)Cc1ccc(Cl)c(Cl)c1	0	-40	0.22	5
C[C@H](CO)N1C[C@H](C)[C@H](CN(C)S(=O)(=O)c2ccc(Cl)cc2)Oc2c(NC(=O)C3CC3)cccc2C1=O	0	98*	0.13	6
CC(C)(C)C(=O)OC[C@H]1O[C@@H](n2cnc3c(N)ncnc32)C[C@@H]1OC(=O)C(C)(C)C	-4	-30	8.3*	-6
C[C@@H]1CN([C@@H](C)CO)C(=O)c2cccc(NS(=O)(=O)c3ccc(F)cc3)c2O[C@@H]1CN(C)C	0	-28	-0.31	0
Cc1ccc(S(=O)(=O)N(C)C[C@@H]2Oc3c(NC(=O)Nc4ccc5c(c4)OCO5)cccc3C(=O)N([C@H](C)CO)C[C@@H]2C)cc1	-3	115*	0.4	-11
Cc1noc(C)c1NC(=O)N(C)C[C@H]1Oc2ccc(NC(=O)Cn3cnnn3)cc2C(=O)N([C@@H](C)CO)C[C@@H]1C	-3	4	3.9*	-2
CC1OC(OC2C(C(=O)O)OC(O[C@H]3CC[C@@]4(C)C(CC[C@]5(C)C4CC=C4C6CC(C)(C)CC[C@]6(C(=O)OC6OC(CO)C(O)C(O)C6O)CC[C@]45C)C3(C)C)C(O)C2O)C(OC2OCC(O)C(O)C2O)C(O)C1O (stereo partly specified)	-2	1	1.3	-71
COc1ccc(NC(=O)Nc2ccc3c(c2)CC(=O)N([C@@H](C)CO)C[C@H](C)[C@H](CN(C)C(=O)Nc2ccc(OC)cc2)O3)cc1	nt	-16	-0.23	-3
OC(CSc1nccc(-c2ccc3c(c2)OCCO3)n1)C(F)(F)F (stereo unspecified)	6	nt	nt	nt
CC(C)[C@H]1C=C(C(=O)NCc2ccccc2)O[C@@H](OCc2ccc(CO)cc2)C1	nt	nt	7.6*	nt
CCc1c(C)c(C#N)c2[nH]c3ccccc3n2c1=O	101*	nt	nt	nt
